{"source": "PubChem BioAssay AID893", "about": "(National Center for Advancing Translational Sciences (NCATS), 2007)", "note": "Several values for one entry are separate records, joined by “and”; a condition that tells them apart may be missing. Equal values may be shown once. Among all 75,000 compounds or so, about 5,700 (7.6%) were called active. Another 7% or so got no clear call; they are omitted. This excerpt belongs to a sample that is enriched for actives. Unmarked numbers belong to inactive results. Calls come from the whole dose curve; as a rule, active = well fitted inhibition curve with a large enough effect; inconclusive = small, poorly fitted or top-dose-only effect; inactive = no such curve, though single readings can be large or run the other way. % is set by controls: 0 for no effect and ±100 for the full control effect; potency is the fitted concentration of half-maximal effect.", "data": [{"biological_target": "3-hydroxyacyl-CoA dehydrogenase type-2 (Homo sapiens) (UniProt Q99714)", "assay": "qHTS Assay for Inhibitors of HSD17B4, hydroxysteroid (17-beta) dehydrogenase 4;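 note: the protocol describes HADH2 (HSD17B10) and not the HSD17B4 of the title; nearly all actives have a fitted effect of over 70% in size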", "conditions": "recombinant HSD17B10, NADH fluorescence kinetic; series mostly up to 57.1 µM; activity change, negative = inhibition: at the top concentration", "outline": "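20 nM HADH2, pH 9.0 Tris/Tween; cpd preinc 15 min RT; start w/ 1 mM NAD+ + 90 uM b-hydroxybutyryl-CoA; kinetic fluor ex360/em450 q30s x 4 min; delta last-first.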", "values": [{"smiles": "CCC(=O)N(Cc1cc2cc(OC)ccc2[nH]c1=O)c1ccccc1C", "Potency": "25.1 µM (active)"}, {"smiles": "Cc1cccc(OCc2nnc(SCn3nnc4ccccc4c3=O)o2)c1", "activity change, negative = inhibition": "-9.02%"}, {"smiles": "Cc1ccc(-c2nn(CC(C)(C)C)c3ncnc(N)c23)cc1", "activity change, negative = inhibition": "4.95%"}, {"smiles": "CCOC(=O)N1CCN(C(=O)c2cn(C)c3ccc(S(=O)(=O)N4CCCC4)cc3c2=O)CC1", "activity change, negative = inhibition": "-11.3%"}, {"smiles": "Cc1nn2c3cc(N4CCOCC4)ccc3nc2c2ccccc12", "activity change, negative = inhibition": "-4.24%"}, {"smiles": "CC(C)n1c(C(O)c2ccccc2)nc2ccccc21", "note": "(stereo unspecified)", "activity change, negative = inhibition": "12.2%"}, {"smiles": "CCc1ccc(Nc2ncc3c(n2)CC(c2ccco2)CC3=O)cc1", "note": "(stereo unspecified)", "Potency": "20 µM (active)"}, {"smiles": "O=C(CCCCn1c(=O)[nH]c2ccccc2c1=O)NCc1ccc2c(c1)OCO2", "activity change, negative = inhibition": "-18.5%"}, {"smiles": "Cc1cc(C)c2nc(N3CCCC3)c(C#N)cc2c1", "Potency": "31.6 µM (active)"}, {"smiles": "Cc1c(CN2CCC(C)CC2)c(=O)n(-c2ccccc2)n1C", "activity change, negative = inhibition": "0.527%"}, {"smiles": "CCC/C(O)=C1\\C(=O)CC(C)(C)CC1=Nc1ccccc1OC", "activity change, negative = inhibition": "1.69%"}, {"smiles": "COc1cccc2sc(Nc3nc(C)c(C(C)=O)s3)nc12", "activity change, negative = inhibition": "-6.55%"}, {"smiles": "COc1ccc(NC(=O)Nc2cccc3cccnc23)cc1", "activity change, negative = inhibition": "-0.606%"}, {"smiles": "CCCOc1cccc(C(=O)Nc2nnn(CCC)n2)c1", "activity change, negative = inhibition": "11.2%"}, {"smiles": "CCOC(=O)c1[nH]c2ccc(OC)cc2c1NC(=O)N1CCOCC1", "Potency": "25.1 µM (active)"}, {"smiles": "CC(=O)Oc1cccc(N2C(=O)C3CC=C(Cl)CC3C2=O)c1", "note": "(stereo unspecified)", "activity change, negative = inhibition": "5.42%"}, {"smiles": "CC[C@H](c1ccccc1)c1cc(C(C)(C)C)cc(C(C)(C)C)c1O", "activity change, negative = inhibition": "-3.63% [at 11.4 µM]"}, {"smiles": "COC(=O)c1ccc(N(CC(=O)NC2CCCC2)C(=O)CNC(=O)c2ccco2)cc1", "activity change, negative = inhibition": "3.14%"}, {"smiles": "CN(c1ccc(C(=O)NCCC2=CCCCC2)cc1)S(C)(=O)=O", "activity change, negative = inhibition": "8.37%"}, {"smiles": "COc1ccc(CC(=O)Nc2ccc(-c3nnc(-c4ccccc4)o3)cc2)cc1", "Potency": "12.6 µM (active)"}, {"smiles": "Cn1cc(-c2nc3cncnc3n(-c3ccccc3)c2=O)c2ccccc21", "activity change, negative = inhibition": "6.28%"}, {"smiles": "O=C(NCc1ccco1)c1nc2ncccn2n1", "activity change, negative = inhibition": "5.09%"}, {"smiles": "Oc1ccc(-c2csc(Nc3cccnc3)n2)cc1", "activity change, negative = inhibition": "3.13%"}, {"smiles": "Cc1c(O)c(Br)c(C)c(O)c1Br", "note": "(tested in a mixture with another compound)", "Potency": "0.794 µM (active)"}, {"smiles": "O=C(Nc1ccncc1)c1c(F)cccc1F", "activity change, negative = inhibition": "-13.7%"}, {"smiles": "CCOc1cccc(C(=O)Nc2cccnc2)c1", "activity change, negative = inhibition": "8.63%"}, {"smiles": "CCOC(=O)C1=C(CC)Nc2ccccc2N=C1NC(=O)c1cccc(S(=O)(=O)N2CCCC2)c1", "activity change, negative = inhibition": "-10.6%"}, {"smiles": "COC(=O)c1ccccc1NC(=O)c1ccccc1NS(C)(=O)=O", "activity change, negative = inhibition": "1.63%"}, {"smiles": "Cc1cc(NC(=O)CSc2nnc(-c3ccc(Cl)s3)o2)no1", "Potency": "31.6 µM (active)"}, {"smiles": "CCOC(=O)c1cc(NC(=O)SCC(=O)O)c(C)nc1C", "activity change, negative = inhibition": "-8.8%"}, {"smiles": "COc1ccc(C(=O)Nc2nncs2)c(OC)c1", "activity change, negative = inhibition": "-6.6%"}, {"smiles": "O=C(Nc1cnn(Cc2ccc(Cl)cc2)c1)C1CCCC1", "activity change, negative = inhibition": "12.7%"}, {"smiles": "CC(C)=CCC/C(C)=C/CC/C(C)=C/CC/C(C)=C/CO", "activity change, negative = inhibition": "-7.07%"}, {"smiles": "COc1ccc(C(=O)OCC(=O)c2ccc(C)c(S(=O)(=O)N3CCOCC3)c2)cc1OC", "activity change, negative = inhibition": "55.3%"}, {"smiles": "O=C(CCn1c(=S)[nH]c2ccccc2c1=O)NCCCN1CCCC1=O", "activity change, negative = inhibition": "-0.655%"}, {"smiles": "Brc1cccc(-c2nnc3n2CCC3)c1", "activity change, negative = inhibition": "0.616%"}, {"smiles": "O=C(c1csnn1)N1CCC2(CCN(Cc3nccs3)CC2)CC1", "activity change, negative = inhibition": "-2.61%"}, {"smiles": "O=C(Nc1cccc(OCC(=O)N2CCOCC2)c1)C1CCCCC1", "activity change, negative = inhibition": "10.2%"}, {"smiles": "CCCn1c(=NC(C)=O)c(C(=O)OCC)cc2c(=O)n3ccccc3nc21", "Potency": "20 µM (active)"}, {"smiles": "FC(F)(F)c1cc(-c2cccs2)nc(NCc2ccco2)n1", "Potency": "31.6 µM (active)"}, {"smiles": "CO[C@@H]1COC(=O)[C@H](Cc2ccccc2)NC(=O)C/C=C\\[C@@H](C)[C@H](OC)COC(=O)[C@@H](C)NC(=O)C/C=C\\[C@H]1C", "activity change, negative = inhibition": "5.16% [at 11.4 µM] and 0.0428% [at 11.4 µM]"}, {"smiles": "Fc1ccccc1OCCSc1nc2ccccc2o1", "activity change, negative = inhibition": "5.24%"}, {"smiles": "Cn1c(=O)cc(SCC(=O)N2CCCC2)c2cc(Cl)ccc21", "activity change, negative = inhibition": "-14.4%"}, {"smiles": "Cc1cc(C(=O)OCC(=O)c2c(N)n(C)c(=O)n(C)c2=O)c(C)o1", "activity change, negative = inhibition": "7.96%"}, {"smiles": "COc1ccccc1CNc1ncnc2ccc(-c3c(C)noc3C)cc12", "activity change, negative = inhibition": "-0.171%"}, {"smiles": "N#CCC(=O)NC(=O)NCC1CC1", "activity change, negative = inhibition": "26.3%"}, {"smiles": "COc1cc2nc(N3CCN(C(=O)[C@@H]4CCCO4)CC3)nc(N)c2cc1OC", "Potency": "12.6 µM (active)"}, {"smiles": "NC(=O)COc1ccc2c3c(c(=O)oc2c1)CCCCC3", "Potency": "25.1 µM (active)"}, {"smiles": "CC(C)[C@H](CO)Nc1nc(Nc2cc(N)cc(Cl)c2)c2ncn(C(C)C)c2n1", "activity change, negative = inhibition": "-27.3%"}, {"smiles": "Cc1cccc(CNc2ccnc(-c3cccnc3)n2)c1", "activity change, negative = inhibition": "-10.9%"}, {"smiles": "COC1[C@H](OC(N)=O)C(O)[C@H](Oc2ccc3c(O)c(NC(=O)c4ccc(O)c(CC=C(C)C)c4)c(=O)oc3c2C)OC1(C)C", "note": "(stereo partly specified)", "activity change, negative = inhibition": "-5.15%"}, {"smiles": "CCCC[C@@H]1C[C@H]1C(NC(=O)c1ccco1)c1ccc(C(=O)OC)cc1", "note": "(stereo partly specified)", "activity change, negative = inhibition": "-1.66%"}, {"smiles": "CN1CCc2c(sc3c2c(NCc2ccco2)nc2nnnn23)C1", "Potency": "31.6 µM (active)"}, {"smiles": "COc1ccc(C2CC(=O)c3c(O)cc(OC4OC(COC5OC(C)C(O)C(O)C5O)C(O)C(O)C4O)cc3O2)cc1O", "note": "(stereo unspecified)", "activity change, negative = inhibition": "1.68%"}, {"smiles": "CC(C)=CC1C(C(=O)O)C1(C)C", "note": "(stereo unspecified)", "activity change, negative = inhibition": "5.91%"}, {"smiles": "COc1ncc2nc(-c3ccc(Cl)cc3)c(=O)n(-c3ccccc3)c2n1", "Potency": "25.1 µM (active)"}, {"smiles": "COc1ccc(N)c(C)c1", "activity change, negative = inhibition": "-1.56%"}, {"smiles": "O=C(CCSCCc1ccccn1)Nc1nccs1", "activity change, negative = inhibition": "-2.41%"}, {"smiles": "CCN(CC(=O)NCc1cccs1)c1nnnn1-c1ccccc1", "activity change, negative = inhibition": "18.2%"}, {"smiles": "Cn1c(=O)c2c(nc(NCCc3ccccc3)n2Cc2ccccc2)n(C)c1=O", "Potency": "31.6 µM (active)"}, {"smiles": "O=C1c2ccccc2C(=O)N1CCCSc1ccccc1", "activity change, negative = inhibition": "-1.64% [at 11.4 µM]"}, {"smiles": "Cc1noc(C)c1S(=O)(=O)N(CC(=O)NCc1ccc(Cl)cc1)c1ccc2c(c1)OCO2", "activity change, negative = inhibition": "4.33%"}, {"smiles": "CC(c1cccnc1)N(CCN(C)C)C(=O)Nc1ccc(Cl)c(Cl)c1", "note": "(stereo unspecified)", "activity change, negative = inhibition": "5.22%"}, {"smiles": "N#Cc1nc(-c2ccc(OCc3ccccc3)cc2)oc1NCCCN1CCOCC1", "Potency": "25.1 µM (active)"}, {"smiles": "CC(=O)OCC(=O)[C@@]1(O)CC[C@@H]2[C@H]3CCC4=CC(=O)C=C[C@]4(C)[C@]3(F)[C@@H](O)C[C@@]21C", "activity change, negative = inhibition": "-3.22% [at 25.6 µM]"}, {"smiles": "COc1ccc2oc(=O)c(C(=O)N3CCCc4ccccc43)cc2c1", "activity change, negative = inhibition": "4.06%"}]}]}
